Assay results taken from PubChem BioAssay AID2501 (Southern Research Specialized Biocontainment Screening …, 2010).
Among all 2,200 compounds or so, about 1,200 (55%) were called active. The limit is not given here; nearly all actives have IC50 up to about 92 µM. The set was probably picked from earlier hits. The list shows a part of the results.

assay: counter assay for TAg ATPase ADP read-out – biochemical, ADP-Hunter, fluorescence, counter-screen (AID 2501); conditions: series mostly up to 100 µM;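 also: purified T antigen ATPase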;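 as to inhibition: 0% = enzyme with vehicle and 100% = reference inhibitor wells; higher means more inhibition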

SMILES | IC50 | inhibition
CC(=O)O[C@H]1C[C@@]2(C)[C@@H](C[C@@H](O)[C@H]3[C@@]4(C)CC[C@@H](O)[C@@H](C)[C@@H]4CC[C@@]32C)/C1=C(\CCC=C(C)C)C(=O)O | inactive | –
COc1ccc(N2CCN(C(CNC(=O)C3CCCCC3)c3cccnc3)CC2)cc1 (stereo not given) | 9.65 µM (active) | –
FC(F)(F)c1ccc(Cl)c(-n2c(-c3cc(-c4ccco4)[nH]n3)n[nH]c2=S)c1 | inactive | –
COc1cc(/C=C2\S/C(=N/S(=O)(=O)c3ccc(C)cc3)NC2=O)c([N+](=O)[O-])cc1OC | inactive | –
CCCOCC1CC(CCc2nc(=S)[nH][nH]2)C(=O)O1 (stereo not given) | inactive | –
Cc1nonc1C1CCCN1C(=O)c1cc(COc2ccc(F)cc2F)on1 (stereo not given) | inactive | –
COc1ccc(NS(=O)(=O)c2ccc(NS(=O)(=O)c3ccc(SC)cc3)cc2)c(OC)c1 | inactive | –
N#CC1=C(N)C2=C(N3CCCCC3)CCCC2C1(C#N)C#N (stereo not given) | 8.2 µM (active) | –
Cc1ccc(C(=O)N2CCN3C(=O)c4ccccc4C23c2ccccc2)cc1 (stereo not given) | inactive | –
C=CCn1c(CNc2ccccc2)nnc1SCC(=O)N/N=C/c1ccc(O)cc1O | 4.22 µM (active) | –
N#CC(C#N)=C1C=CC=CN1/C(=C\c1ccco1)C(=O)c1ccc(Br)cc1 | inactive | –
COc1ccccc1C(NC(C)=O)c1c(O)ccc2ccc(O)cc12 (stereo not given) | inactive | –
NNC(=O)c1sc2nc(N3CCOCC3)c3c(c2c1N)CCCC3 | 36.6 µM (active) | –
NS(=O)(=O)c1ccc(NC(=O)COC(=O)c2ccc(Cl)nc2)cc1 | inactive | –
COc1cc(-c2nc3cnccn3c2Nc2ccccc2)ccc1O | 2.57 µM (active) | –
CN1C(=O)/C(=C/c2ccc(-c3ccccc3[N+](=O)[O-])o2)SC1=Nc1ccc(Cl)c(C(=O)O)c1 | 92.5 µM (active) | –
Cc1ccc(C2=NOC(=O)/C2=C\c2ccc(C)o2)cc1 | inactive | –
Nc1ccc(-c2nc3c(Cl)cc(N)cc3[nH]2)cc1 | 4.91 µM (active) | –
COc1ccc(S(=O)(=O)N2CCN(CC(=O)Nc3cccc(OC)c3)CC2)cc1 | inactive | –
Cc1ccnc(-n2sc3ccccc3c2=O)n1 | 9.06 µM (active) | –
COc1cc(/C=C2\SC(=Nc3ccc(Cl)c(C(=O)O)c3)NC2=O)c(Br)c(Br)c1O | 3.98 µM (active) | –
CC1=NN(c2cccc(C(=O)O)c2)C(=O)/C1=C\C=C\c1ccco1 | inactive | –

SMILES | IC50 | inhibition
COc1cc(/C=N/n2c(-c3n[nH]c4c3CCC4)n[nH]c2=S)cc(OC)c1O | 8.78 µM (active) | –
Cc1cccc(NC(=O)c2cc(Cl)nc3ccccc23)c1 | inactive | –
C/C(CC(=O)Nc1ccc(N(C)C)cc1)=N\NC(=O)c1cnccn1 | 3.36 µM (active) | –
O=C(CN1C(=O)/C(=C/c2ccco2)SC1=S)Nc1ccc(O)c(C(=O)O)c1 | inactive | –
Nc1ccc(C(=O)Nc2ccccc2C(=O)O)cc1 | inactive | –
CCN(CC)c1ccc(NC(=O)c2cnn(CC)c2)cc1 | 4.27 µM (active) | –
O=C(OC1CCCCC1=O)c1cc(=O)c2ccccc2o1 (stereo not given) | inactive | –
Cc1ccc(NC(=O)CN2C(=O)N/C(=C/c3cccn3-c3ccc(C(=O)O)cc3)C2=O)cc1 | inactive | –
COc1ccccc1-n1cc(CN2CCN(C3CCCCC3)C(CCO)C2)cn1 (stereo not given) | inactive | –
CCCC1=NN2C(=N)/C(=C\c3ccc(SCc4ccco4)o3)C(=O)N=C2S1 | inactive | –
Nc1ccc2nc(CCCO)[nH]c2c1 | 2.74 µM (active) | –
COCc1ccc(C(=O)N2CCCC(CCC(=O)NCc3ccccc3F)C2)o1 (stereo not given) | inactive | –
CCCCCn1c(=O)c2ccccc2n2c(=S)[nH]nc12 | 11.7 µM (active) | –
Nc1ccc(O)c(C(=O)O)c1 | 8.29 µM (active) | –
S=c1[nH]nc(-c2cc(-c3ccco3)[nH]n2)n1-c1ccccc1Cl | 6.42 µM (active) | –
COc1ccc(-c2ccc(OC(=O)NC3CCS(=O)(=O)C3)cc2)cc1 (stereo not given) | 5.8 µM (active) | –
CC1=C(C#N)c2nc(N)c(C#N)c(C)c2/C1=C\c1ccc(-c2ccccc2C(=O)O)o1 | inactive | –
CCCC[C@@H]1CN=C(N)N1CCc1cc(C(F)(F)F)cc(C(F)(F)F)c1 | inactive | –
COc1ccc(C(=O)Nc2ccc3c(c2)CCCN3C(=O)c2cccs2)c(OC)c1 | inactive | –
CC(C)CN(C)C(=O)CCc1nnc(Cc2cccc(C(F)(F)F)c2)o1 | – | 29.4% [at 50 µM] (inactive)
O=C(NCc1cccnc1)C(=O)Nc1cc2c3c(c1)CC(=O)N3CCC2 | inactive | –
CN1C=CC=C/C1=C(\C#N)c1nc2ccccc2[nH]1 | 4.36 µM (active) | –

SMILES | IC50 | inhibition
CCOc1ccc(NCc2nnc(SCC(=O)Nc3cc(C)on3)n2-c2ccc(OC)cc2)cc1 | 13.5 µM (active) | –
c1ccc(CNc2ncnc3ccccc23)cc1 | 4.18 µM (active) | –
O=C1c2sc3nc4n(c(=O)c3c2CCC1Br)CCCCC4 (stereo not given) | inactive | –
Cc1ccc(-n2c(=O)c3c4c(sc3n3c(=S)[nH]nc23)CCC4)cc1 | 14.2 µM (active) | –
Cc1cc(C)c2c(=O)n(CC(=O)N3CCC(N4CCCCC4)CC3)sc2n1 | inactive | –
Cc1cc(F)ccc1S(=O)(=O)N(C(=O)c1ccncc1)c1ccc(OC(=O)c2ccncc2)cc1 | 48.3 µM (active) | –
CNC(=O)COc1ccc(C=O)cc1OC | inactive | –
CCOC(=O)C[n+]1c(C)sc2ccc(OC)cc21 | inactive | –
Cc1cc(SCC(=O)N/N=C/c2ccc(O)c(O)c2)nc2ccccc12 | 5.75 µM (active) | –
Nc1cc(S(=O)(=O)c2ccc(O)c(N)c2)ccc1O | 3.9 µM (active) | –
N=C1/C(=C\c2ccc(Br)o2)C(=O)N=C2SC(CC(=O)N3CCCCC3)=NN12 | inactive | –
CCn1c(/C=C/c2c(C)[nH]c3ccccc23)nc2ccccc2c1=O | inactive | –
CC(C)(C)n1nc2c(c1NC(=O)c1ccccc1S(=O)(=O)C(F)F)CS(=O)(=O)C2 | inactive | –
CCOc1cc(/C=C2\N=C3CCCCCN3C2=O)ccc1O | 5.66 µM (active) | –
COc1ccc(NN=Nc2nc3c([nH]2)c(=O)n(C)c(=O)n3C)cc1 | 25.4 µM (active) | –
O=C(Nc1ccc(Nc2ccccc2)cc1)N1CCOCC1 | 3.84 µM (active) | –
Cc1cc(-c2n[nH]c(=S)n2/N=C/C=C/c2ccco2)n[nH]1 | 97.4 µM (active) | –
O=C1ON=C(c2ccccc2)/C1=C/c1ccccc1 | inactive | –
CN1C(=O)C2C(c3ccc(N(C)C)cc3)=NN(Cc3ccccc3)C2C1=O (stereo not given) | 9.4 µM (active) | –
CCc1cc(=O)oc2cc(OCC(N)=O)c(Cl)cc12 | inactive | –
COc1ccccc1/C=C/C=N/NC(=O)c1cc(-c2ccco2)[nH]n1 | inactive | –
COc1cc(/C=N/NC(=O)C2=NNC(=O)C2C)ccc1O (stereo not given) | 6.5 µM (active) | –

SMILES | IC50 | inhibition
N#Cc1c(N)sc(=S)c2c1CCCCC2 | inactive | –
Fc1cccc(Cl)c1Cn1nnc(-c2ccc(N3CCOCC3)cc2)n1 | inactive | –
Cc1ccnc(NS(=O)(=O)c2ccccc2)n1 | inactive | –
Oc1ccc(/C=C/c2cc(O)cc(O)c2)cc1 | 11.3 µM (active) | –
CN(Cc1ccno1)Cc1cn(C)nc1-c1ccc(Oc2ccccc2)cc1 | inactive | –
NS(=O)(=O)c1ccc(N=Nc2c[nH]c(=O)c(O)c2)cc1 | 7.75 µM (active) | –
CC(=O)Nc1ccc(S(=O)(=O)Nc2nc3ccccc3nc2Nc2ccc(O)cc2)cc1 | 7.76 µM (active) | –
CCOc1ccc(C(=O)N(Cc2ccc(OC)cc2)Cc2cc3cc(OC)ccc3[nH]c2=O)cc1 | inactive | –
Oc1ccc2c(c1)C1CCCC1(N1CCOCC1)O2 (stereo not given) | inactive | –
CN(C)c1ccc(NC(=O)COC(=O)Cn2nnc3ccccc32)cc1 | 4.51 µM (active) | –
Nc1cccc2nsnc12 | 11 µM (active) | –
CN(Cc1ccco1)S(=O)(=O)c1nnc(NC(=O)c2cccc(Cl)c2)s1 | inactive | –
Nc1ccc(NC(=O)NC2CCCCC2)cc1 | 9.21 µM (active) | –
O=C1NC(C(=O)O)=CC(c2ccc([N+](=O)[O-])cc2)N1 (stereo not given) | inactive | –
CC1(C)CC(=O)C=C(NCCc2ccccc2)C1 | inactive | –
CCN(CC)S(=O)(=O)c1ccc(OC)c(NC(=S)Nc2cccc(C)c2)c1 | inactive | –
CCN(CC)P(=O)(C(NC(=O)OC)C(F)(F)C(F)(F)C(F)(F)C(F)F)N(CC)CC (stereo not given) | inactive | –
CC(C)S(=O)(=O)C1=NSC2=NC(=O)/C(=C\c3ccc(-c4ccccc4)o3)C(=N)N21 | inactive | –
COc1cc(-c2nc3cccc(C)n3c2NCC2CCCO2)ccc1O (stereo not given) | 41.9 µM (active) | –
O=C(Nc1ccc(O)cc1)/C(=C/c1ccco1)NC(=O)c1ccccc1 | 3.43 µM (active) | –
COc1cc(/C=C(\C#N)c2nc3ccccc3n2C)cc(OC)c1O | 6.31 µM (active) | –
COc1ccc(C(=O)Nc2ccc(O)c3ccccc23)cc1 | 13.1 µM (active) | –

SMILES | IC50 | inhibition
COc1ccc(CCNC(=O)CSc2nncs2)cc1 | inactive | –
C(=Nc1ccc(N2CCOCC2)cc1)c1c[nH]c2ccccc12 | 7.55 µM (active) | –
Cc1n[nH]c(=O)nc1Nc1ccc(O)cc1 | 2.48 µM (active) | –
CC(C)(C)c1nnc(NC(=O)CN2C(=O)C3C4C=CC(C4)C3C2=O)s1 (stereo not given) | inactive | –
Cc1c(N=C2NC(=O)/C(=C/c3ccc(O)cc3)S2)c(=O)n(-c2ccccc2)n1C | 10 µM (active) | –
CCn1c2ccccc2c2nnc(SCC(=O)N(C)C3CCS(=O)(=O)C3)nc21 (stereo not given) | inactive | –
CCN(CC)c1ccc(NC(=O)COC(=O)c2ccc3ccccc3n2)cc1 | 2.2 µM (active) | –
O=C(Nc1cccc(N2C(=O)C=CC2=O)c1)c1cccs1 | inactive | –
O=C(Nc1ccc(O)cc1)c1ccc(NC(=O)C2CCCO2)cc1 (stereo not given) | 7.4 µM (active) | –
Nc1ccc(Nc2ccccc2)c(S(=O)(=O)O)c1 | 4.02 µM (active) | –
Cc1sc2nc(CSc3ccc([N+](=O)[O-])cc3)[nH]c(=O)c2c1C | inactive | –
Cc1c(-c2ccccc2)oc2c(C(=O)OCC(=O)Nc3ccc(C(N)=O)cc3)cccc2c1=O | inactive | –
COc1cc(O)c(C(C)=O)c(CC(=O)O)c1 | inactive | –
c1coc(-c2nnc3sc(Cc4cccs4)nn23)c1 | inactive | –
CCCC(=O)N=c1sc2c(OC)ccc(OC)c2n1C | inactive | –
COc1cc(/C=C2/C(=N)N3C(=NC2=O)SN=C3S(C)(=O)=O)ccc1OS(=O)(=O)c1ccc(C)cc1 | inactive | –
CCN(CC)c1ccc(NC(=O)COC(=O)c2cccs2)cc1 | 7.51 µM (active) | –
N#C/C(=C\c1cccc(Cl)c1)C(=O)c1ccccc1 | inactive | –
COc1cc([N+](=O)[O-])ccc1NC(=O)Oc1ccc(NC(C)=O)cc1 | 4.33 µM (active) | –
CCOc1cc(/C=N/NC(=O)CSc2cccc3cccnc23)ccc1O | 3.48 µM (active) | –
COc1cccc2c1NC(C(=O)O)C1CC=CC21 (stereo not given) | inactive | –
CN(C)CCNC(=O)C(=O)Nc1ccc2c(c1)N(S(=O)(=O)c1cccs1)CCC2 | inactive | –
